Screening data (PubChem)
POLI inh: DNA polymerase iota (human) inhibition. Q9UNA4. Pol iota fluorescent replication assay, 10 min. Potency, µM (top dose mostly 115 µM), inactives show top-dose activity, negative = inhibition, usual class: inhibitors. hit rate 1% among 390,000. AID 588590; note: potency is the fitted concentration of half-maximal effect
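Fluorescent replication assay read twice, at 0 min and 10 min after adding 50 nM (final) substrate. Enzyme (10 nM) and compounds were first incubated 15 min at room temperature; enzyme-free buffer wells were negative controls.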
Pol eta inh: DNA polymerase eta (human) inhibition; hit rate 1.2% among 390,000; Potency, µM (titrated, usually from 114 µM), for inactives: at the top dose activity change, negative = inhibition, hits mostly inhibitors; recombinant Pol eta, fluorescent DNA replication assay; note: potency is the fitted concentration of half-maximal effect; % is set by controls: 0 for no effect and ±100 for the full control effect
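Pol eta (10 nM) was preincubated with compounds for 15 min at room temperature, after which fluorescent replication substrate (50 nM final) was added to start the reaction. Fluorescence was read kinetically at 0 and 10 min.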
PI5P4Ka inh: inhibitors of human PI5P4K alpha; P48426; PI5P4Kalpha enzyme, ADP-Glo luminescence, 60 min; active compounds read low; max response, %; hit rate 1.2% among 330,000; AID 652105; active = max response of -50% or lower; inconclusive = between -30% and -50%; inactive = -30% or higher; note: value at the top dose of about 77 µM; % is set by controls: 0 for no effect and ±100 for the full control effect
Target sequence (P48426 whole entry, looked up): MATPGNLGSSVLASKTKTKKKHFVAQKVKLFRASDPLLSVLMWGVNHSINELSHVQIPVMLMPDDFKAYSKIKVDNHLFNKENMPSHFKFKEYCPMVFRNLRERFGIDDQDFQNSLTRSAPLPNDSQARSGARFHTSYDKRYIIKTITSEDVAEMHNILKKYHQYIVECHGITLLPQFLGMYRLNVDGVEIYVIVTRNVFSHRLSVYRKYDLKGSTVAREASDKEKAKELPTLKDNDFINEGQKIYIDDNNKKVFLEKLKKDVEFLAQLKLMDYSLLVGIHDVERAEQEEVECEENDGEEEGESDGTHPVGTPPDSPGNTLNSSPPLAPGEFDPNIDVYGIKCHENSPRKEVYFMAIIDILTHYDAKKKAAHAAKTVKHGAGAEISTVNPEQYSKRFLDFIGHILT
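Quantitative HTS of the MLSMR library against PI5P4Kalpha with substrate. ATP added last at 5 microM final; room temperature, 60 minutes. Remaining ATP depleted, ADP converted and read as luminescence.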
Pol beta inh: blocks human DNA polymerase beta activity; P06746; Pol beta primer extension/strand displacement, fluorescence kinetic; AID 485314; Potency, µM (titrated, usually from 114 µM), for the others: at the highest dose activity change, negative = inhibition, most hits filed as inhibitors; hit rate 1.3% among 340,000; note: potency is the fitted concentration of half-maximal effect; % is set by controls: 0 for no effect and ±100 for the full control effect
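Pol beta (10 nM) and compounds were preincubated 15 min at room temperature, then 50 nM substrate (final) started primer extension/strand displacement. Reads were taken at 0 and 10 min; concentration-response data were fitted to a four-parameter Hill equation.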
WRN helicase inh: inhibitors of human WRN helicase. Q14191. WRN helicase unwinding, fluorescent forked duplex, kinetic. Potency, µM (top dose mostly 114 µM), inactives show at the top dose activity change, negative = inhibition, usual class: inhibitors. hit rate 0.46% among 360,000; note: potency is the fitted concentration of half-maximal effect; % is set by controls: 0 for no effect and ±100 for the full control effect; nearly all actives have a fitted effect of over 55% in size
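Screening of the MLSMR collection measured strand separation of a quenched forked DNA duplex (100 nM) by 20 nM WRN with 2 mM ATP, all final. Compounds were preincubated with enzyme 15 min at room temperature.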
POLK inh: blocks human DNA polymerase kappa activity. Q9UBT6. purified Pol kappa, fluorescent DNA synthesis assay, 10 min. Potency, µM (series often up to 107 µM), for inactives: top-dose activity, negative = inhibition, actives largely listed as inhibitors. hit rate 0.53% among 400,000. AID 588579; note: potency is the fitted concentration of half-maximal effect; % is set by controls: 0 for no effect and ±100 for the full control effect
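10 nM Pol kappa was preincubated with compounds for 15 min at room temperature. Reaction started with 50 nM (final) substrate. Fluorescence read kinetically at 0 and 10 min.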
Starred values were filed as active, the others as inactive; ? = inconclusive; . = no result given; [ ] = another dose, or the depositor's remark. Rows were chosen to be rich in hits. Some 2.8% of all compounds tested hit in one or more screens of this group. Unless noted, calls come from the whole dose curve; as a rule, active = well fitted curve in the direction sought with a large enough effect; inconclusive = small, poorly fitted or top-dose-only effect, or another doubt; inactive = no such curve, though single readings can be large; an effect the other way counts as inactive or inconclusive.

SMILES	POLI inh	Pol eta inh	PI5P4Ka inh	Pol beta inh	WRN helicase inh	POLK inh
Fc1cccc(Nc2nc(-c3ccncc3)nc3ccccc23)c1	?	14.1µM*	-6.7	12.6µM*	?	-22.5%
COc1cc(/C=N\NC(=O)c2ccc(-c3ccccc3)cc2)cc(OC)c1OC(C)=O	2.6%	-2.7%	4.6	?	-7.9%	-23.7%
CC1(C(=O)Nc2ccc3c(c2)OCCO3)CCC(=O)N1CCc1c[nH]c2ccccc12 (centres undefined)	.	.	-1.8	.	-3.4%	.
O=C1Nc2ccccc2CN2C(=O)c3cc(Cl)ccc3NC(=O)C12 (centres undefined)	.	.	1.8	.	-3.2%	.
CCOc1ccc(-c2cccc(NS(=O)(=O)c3ccccc3C(F)(F)F)c2)nn1	4.9%	-14.4%	.	-4.5%	.	0.5%[60.1 µM]
O=C(c1[nH]ncc1[N+](=O)[O-])N1CCOCC1	-0.2%	9.3%	4.8	-0.1%	-7.8%	-10.5%
S=c1[nH]nc(-c2ccncc2)n1/N=C/c1cn(-c2ccccc2)nc1-c1ccccc1	-6.9%	0.5%	-57.5*	3.8%	-2.9%	-21.2%
CC(O)(c1ccccc1)c1nc(-c2ccccc2)cs1 (centres undefined)	.	.	-6.8	.	-5.3%	.
COc1cc(OC)c(NC(=O)c2cnn(-c3ccccc3)c2-n2cccc2)cc1Cl	?	-0.2%	.	50.1µM*	.	-2.3%
Cc1ccccc1NC(=O)c1sc2nc3n(c(=O)c2c1C)N=C(c1ccccc1)CS3	5.9%	-3.8%	.	-0.8%	.	-14.3%
O=C1CCC(C(=O)OCC(=O)Nc2ccccc2Br)=NN1	.	-17.6%	2.1	.	-1.0%	.
Cc1cc(O)c2c(c1)C(=O)c1cccc(O)c1C2=O	.	.	.	-1.3%	.	?
COC(=O)CNC(c1ccccc1)c1cc(Br)ccc1NC(=O)c1cc(OC)c(OC)c(OC)c1 (centres undefined)	11.8%	.	.	-1.3%	.	-9.4%
C[C@@H]1[C@H](c2ccccc2)OCCS(=O)(=O)N1Cc1ccc(Cl)cc1	1.1%	.	.	.	.	-15.8%
CCOC(=O)c1cc2c(=O)n3ccccc3nc2n(Cc2ccco2)c1=NC(=O)c1ccc(OCC)cc1	?	-5.1%	.	19.7%	.	-36.6%
O=c1c(C(c2nnnn2C2CCCCC2)N2CCCCC2)coc2ccc(Cl)cc12 (centres undefined)	8.2%	-13.3%	.	100µM*	0.8%	-9.1%
COC(=O)CCCC1=CC2=CC(=O)C(C)(OC(=O)c3cccs3)C(=O)C2=CN1Cc1ccc2c(c1)OCO2 (centres undefined)	31.6µM*	?	?	50.1µM*	-6.7%[11.6 µM]	-35.5%
COc1cccc(-c2cncnc2NCc2ccc(OC)cc2OC)c1	.	.	.	.	.	-9.2%[60.1 µM]
Nc1ccc(O)c(-c2nc3ccccc3s2)c1	?	?	?	7.94µM*	-15.6%	?
COc1ccc(CNC(=O)c2cc3c(s2)-c2c(C)cccc2OC3)cc1	?	-13.4%	.	14.1µM*	.	-27.4%
CC(C)c1cc2c(c(O)c1O)[C@@]13CCCC(C)(C)C1CC2OC3=O (some centres undefined)	-19.5%	-0.1%	-74.6*	28.6%	-2.4%	1.1%
CC1CCC(C(C)C)C(OC(=O)C[n+]2cccc(C(N)=O)c2)C1 (centres undefined)	-16.4%	-11.6%	-75.3*	16.9%	?	2.4%
Cc1ccc(-c2nn3c(C)nnc3s2)cc1NC(=O)c1ccc(-c2ccc(Cl)cc2Cl)o1	?	?	.	3.98µM*	?	?
O=C(NNc1c2ccccc2nc2ccccc12)c1ccc(O)cc1	-5.8%	-5.6%	-27.7	79.4µM*	-4.2%[11.6 µM]	-9.6%[60.1 µM]
COC(=O)CCCC1=CC2=CC(=O)C(C)(OC(=O)c3cccs3)C(=O)C2=CN1CCc1c[nH]c2ccccc12 (centres undefined)	50.1µM*	-3.8%	-28.7	-14.9%	-4.4%[57.1 µM]	?
SMILES	POLI inh	Pol eta inh	PI5P4Ka inh	Pol beta inh	WRN helicase inh	POLK inh
Cc1ccc(-n2c(=S)[nH]c3sc4c(c3c2=O)CCc2ccccc2-4)cc1	25.5%	-11.7%	-17.6	15.3%[57.1 µM]	-3.6%	-4.4%
CC(C)(C)c1ccc(O)c(N=Cc2cccc([N+](=O)[O-])c2)c1	9.6%	.	.	.	.	16.1%
CCCCN(CC)CCCNC(=O)Nc1sc2nc3n(c(=O)c2c1C)CCC(C)CC3 (centres undefined)	26.9%	-15.9%	.	22.1%	.	7.3%
CCOC1CCCC(n2cnc3c(=S)nc[nH]c32)O1 (centres undefined)	?	17.8µM*	-5.0	.	-0.1%[11.6 µM]	-12.2%
O=C(Nc1ccc2nc(SCC(=O)N3CCc4ccccc43)sc2c1)c1ccc(F)cc1	-17.6%	1.4%	.	-1.7%	.	-9.8%
CC(=O)NCc1ccc(C(=O)CSc2nnc(C3CC3)n2C2CC2)cc1	?	-1.7%	-13.3	.	0.8%	-43.6%
CN(C)c1ccc(C=c2c3ccccc3n3c2c2ccccc2[n+]3C)cc1	?	?	-75.0*	.	10µM*	-18.9%
CN(C)c1oc(-c2ccc(COc3ccccc3)o2)nc1C#N	18.0%	-21.5%	.	-12.3%	.	-25.4%
O=c1ccc2cc(S(=O)(=O)NCc3ccc(Cl)cc3)ccc2[nH]1	?	2.6%	.	11.2µM*	.	?
Nc1nc(SCC(=O)Nc2ncc(Cl)cc2Cl)n[nH]1	79.4µM*	?	?	.	-11.8%[11.6 µM]	-41.1%
COc1ccc(S(=O)(=O)NC(C)C(=O)NCc2ccncc2)cc1OC (centres undefined)	89.1µM*	-16.2%	4.3	0.4%	0.0%	0.9%
CCOc1cc(C(c2c(C)[nH][nH]c2=O)c2c(C)[nH][nH]c2=O)ccc1O	?	-7.4%	-14.4	2.2%	-24.7%[57.1 µM]	-5.7%
COc1ccc(CCNC(=O)c2cc(S(=O)(=O)N3CCOCC3)ccc2F)cc1	7.2%	-18.5%	-4.5	.	-14.2%	-5.7%
COC(=O)c1ccccc1NC(=O)c1cc2ccccn2n1	17.6%	-11.0%	.	?	.	6.6%
CC(=O)Nc1cccc(NC(=O)Nc2cccc(Cl)c2C)c1	10.4%	-8.9%	-2.3	44.7µM*	-5.8%	-23.5%
Cc1ncc(CO)c2c1Oc1nc(-c3ccccc3F)nc(SCC(=O)N(C)c3ccccc3)c1C2	?	79.4µM*	-7.1	14.5%	-8.1%[57.1 µM]	-8.5%
CCOC(=O)CSC1=C(C#N)C(=O)NC2(CCCCC2)S1	?	-14.9%	-51.6*	6.3%	-15.5%	-7.3%
Cc1cccc2c(C(O)c3c[nH]c4c(C)cccc34)c[nH]c12	-18.6%	.	.	.	.	-32.7%
CC(=O)N1CCc2cc(CNC(=O)Nc3cc(Cl)ccc3C)ccc21	11.8%	-10.1%	.	28.2µM*	.	-4.3%[60.1 µM]
Cc1c(CC(=O)O)c(=O)oc2c(C)c3occ(-c4ccc(F)cc4)c3cc12	-11.9%	-0.3%	-14.7	50.1µM*	-9.8%	7.5%
Cc1nc(NCc2ccco2)c(C#N)c2c1COC(C)(C)C2	?	7.8%	-0.6	1.1%	-6.5%	-3.4%
Oc1ccc(-c2nnc(Nc3cccc(O)c3)c3ccccc23)cc1	-4.5%	23.4%	-21.3	1.2%	1.7%	-8.0%
O=C(NCc1ccco1)c1ccccc1F	?	22.4µM*	-18.9	?	-23.0%[57.1 µM]	-28.9%
CCOC(=O)NNc1ccc2nonc2c1[N+](=O)[O-]	10µM*	10µM*	-64.8*	44.7µM*	50.1µM*	?
